PubChem BioAssay (Tox21)
Inconclusive results are not listed. Unmarked numbers belong to inactive results. Active and inactive are the calls of the source. Unless noted, calls follow the shape of the full dose curve.
% is scaled to controls: 0 for no effect and ±100 for the full control effect.

Tested on: not listed separately
Experiment: cAMP Responsive Elements (CRE) small molecule antagonists, cell-based qHTS assay (AID 1963591; active = well fitted inhibition curve with a large enough effect in the signal ratio in the repeat runs, not every such curve was filed as active; the % refers to the signal ratio)
Details: CRE-bla HEK293T, beta-lactamase FRET ratio; series mostly up to 92.4 µM; activity change, negative = inhibition: at the top concentration
Summary of the method: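 HEK293T cells carrying a CRE-driven beta-lactamase reporter receive compound and NKH477 (0.25 uM final) for 3 h. Fluorescence from LiveBLAzer B/G FRET substrate is read after 2 h at room temperature.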
For `NS(=O)(=O)c1cc2c(cc1Cl)NC(C(Cl)Cl)NS2(=O)=O` (stereo not given), the “activity change, negative = inhibition” value was -4.39% [at 42.4 µM].
For `COC(=O)[C@@H]1[C@H]2C[C@H]3c4[nH]c5ccccc5c4CCN3C[C@@H]2CC[C@@H]1O`, the “activity change, negative = inhibition” value was 7.91% [at 42.4 µM].
For `Oc1cccc(O)c1O`, the “activity change, negative = inhibition” value was -4.57%.
For `CCN[C@@H]1C[C@H](N)[C@@H](OC2OC(CN)=CCC2N)[C@H](O)[C@H]1O[C@H]1OC[C@](C)(O)[C@H](NC)[C@H]1O` (stereo not given in full), the activity change, negative = inhibition was -9.29% [at 0.349 µM].
In the case of `O=C(O)CCNC(=O)c1ccccc1`, the “activity change, negative = inhibition” value is reported as 9.63% [at 42.4 µM].
In the case of `CCCN(CCC)C(=O)C(CCC(=O)O)NC(=O)c1ccccc1` (stereo not given), the “activity change, negative = inhibition” value is reported as -0.134% [at 42.4 µM].
In the case of `CNS(=O)(=O)Cc1ccc2[nH]cc(CCN(C)C)c2c1`, the “activity change, negative = inhibition” value is reported as 1.31% [at 42.4 µM].
With `CCOC(=O)[C@H](CCc1ccccc1)N[C@@H](C)C(=O)N1[C@H](C(=O)O)C[C@@H]2CCC[C@@H]21` the “activity change, negative = inhibition” value was 0.112% [at 42.4 µM].
In the case of `Nc1ccc(S(=O)(=O)NC(=O)c2ccccc2)cc1`, the “activity change, negative = inhibition” value is reported as -7.66% [at 42.4 µM].
With `CCn1cc(C(=O)O)c(=O)c2cnc(N3CCCC3)nc21` the activity change, negative = inhibition was -10.5% [at 8.39 µM].
For `CCn1cc(C(=O)O)c(=O)c2cc(F)c(N3CCNCC3)cc21`, the “activity change, negative = inhibition” value was -4.02% [at 42.4 µM].
For `CC(C)(C)NCC(O)COc1cccc2c1C[C@H](O)[C@H](O)C2` (stereo not given in full), the “activity change, negative = inhibition” value was -0.11% [at 42.4 µM].
With `O=C(Oc1ccccc1C(=O)O)c1ccccc1O` the “activity change, negative = inhibition” value was 7.54% [at 42.4 µM].
In the case of `C[n+]1ccccc1/C=N/O`, the “activity change, negative = inhibition” value is reported as 11.2% [at 42.4 µM].
In the case of `COC(=O)CCc1ccc(OCC(O)CNC(C)C)cc1` (stereo not given), the “activity change, negative = inhibition” value is reported as -0.216% [at 42.4 µM].
In the case of `NCCCCCC(=O)O`, the “activity change, negative = inhibition” value is reported as -11% [at 42.4 µM].
With `CCOc1cc(N)c(Cl)cc1C(=O)NCC1CN(Cc2ccc(F)cc2)CCO1` (stereo not given) the “activity change, negative = inhibition” value was -16% [at 42.4 µM].
With `CCCc1nn(C)c2c(=O)[nH]c(-c3cc(S(=O)(=O)N4CCN(C)CC4)ccc3OCC)nc12` the “activity change, negative = inhibition” value was 14.1% [at 42.4 µM].
With `Cc1ccc(S(=O)(=O)NC(=O)NN2CC3CCCC3C2)cc1` (stereo not given) the “activity change, negative = inhibition” value was -1.81% [at 42.4 µM].

Molecular target: Beta-2 adrenergic receptor (Homo sapiens) (UniProt P07550)
Sequence (P07550 whole entry, looked up): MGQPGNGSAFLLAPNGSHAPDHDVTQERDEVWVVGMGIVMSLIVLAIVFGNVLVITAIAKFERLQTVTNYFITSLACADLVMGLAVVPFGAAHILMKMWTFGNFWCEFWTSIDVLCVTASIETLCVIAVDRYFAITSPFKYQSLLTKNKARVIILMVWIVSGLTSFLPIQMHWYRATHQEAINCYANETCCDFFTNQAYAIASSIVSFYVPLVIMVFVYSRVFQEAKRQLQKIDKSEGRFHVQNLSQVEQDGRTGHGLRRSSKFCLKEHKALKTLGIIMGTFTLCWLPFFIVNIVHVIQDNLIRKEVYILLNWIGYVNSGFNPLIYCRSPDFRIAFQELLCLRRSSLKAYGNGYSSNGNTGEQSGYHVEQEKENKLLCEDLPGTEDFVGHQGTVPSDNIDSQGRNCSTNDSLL
Experiment: Adrenergic beta2 receptor (ADRB2) small molecule antagonists, cell-based qHTS assay (AID 1963592); also: nearly all actives have a fitted effect of over 50% in size; also: potency is read from the fitted curve at half-maximal effect
Details: CHO-ADRB2 cells, isoproterenol-stimulated cAMP HTRF ratio, 0.5 h; series mostly up to 92.4 µM; activity change, negative = inhibition: at the top concentration
Summary of the method: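 Cells (CHO, stable ADRB2 overexpression) incubated 18-20hr at 37C; compounds added from DMSO; agonist mix (1nM isoproterenol, 100uM IBMX, 25uM Ro-20-1724) added; 0.5hr RT; d2-cAMP and anti-cAMP-cryptate added; 1hr RT; 665/615 nm read.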
In the case of `O=c1[nH]c(=O)n([C@H]2C[C@H](O)[C@@H](CO)O2)cc1I`, the “activity change, negative = inhibition” value is reported as -0.698% [at 42.5 µM].
With `CC[N+](CC)(CC)CCOc1cccc(OCC[N+](CC)(CC)CC)c1OCC[N+](CC)(CC)CC` the “activity change, negative = inhibition” value was -5.99% [at 42.5 µM].
In the case of `C[N+]1(C)[C@@H]2CC(OC(=O)[C@H](CO)c3ccccc3)C[C@H]1[C@@H]1O[C@@H]12` (stereo not given in full), the “activity change, negative = inhibition” value is reported as 0.191% [at 42.5 µM].
For `C[C@@H]1C[C@H]2[C@@H]3CCC4=CC(=O)C=C[C@]4(C)[C@@]3(F)[C@@H](O)C[C@]2(C)[C@H]1C(=O)CO`, the “activity change, negative = inhibition” value was 1.33% [at 42.5 µM].
In the case of `C[C@H]1C[C@H]2[C@@H]3CCC4=CC(=O)C=C[C@]4(C)[C@@]3(F)[C@@H](O)C[C@]2(C)[C@@]1(O)C(=O)COP(=O)(O)O`, the “activity change, negative = inhibition” value is reported as 8.89%.
In the case of `CCOC(=O)OC(C)OC1=C(C(=O)Nc2ccccn2)N(C)S(=O)(=O)c2ccccc21` (stereo not given), the “activity change, negative = inhibition” value is reported as 0.136% [at 42.5 µM].
For `C[N+](C)(C)CC(O)CC(=O)[O-]` (stereo not given), the “activity change, negative = inhibition” value was 6.98% [at 42.5 µM].
With `CC1=NS(=O)(=O)c2cc(Cl)ccc2N1` the “activity change, negative = inhibition” value was 2.11% [at 42.5 µM].
With `CC[C@H]1OC(=O)[C@H](C)[C@@H](O[C@H]2C[C@@](C)(OC)[C@@H](O)[C@H](C)O2)[C@H](C)[C@@H](O[C@@H]2O[C@H](C)C[C@H](N(C)C)[C@H]2O)[C@](C)(OC)C[C@@H](C)C(=O)[C@H](C)[C@@H](O)[C@]1(C)O` the “activity change, negative = inhibition” value was -0.151%.
For `CC[C@H]1OC(=O)[C@H](C)[C@@H](O[C@H]2C[C@@](C)(OC)[C@@H](O)[C@H](C)O2)[C@H](C)[C@@H](O[C@@H]2O[C@H](C)C[C@H](N(C)C)[C@H]2O)[C@](C)(O)C[C@@H](C)C(=O)[C@H](C)[C@@H](O)[C@]1(C)O`, the “activity change, negative = inhibition” value was -6.23% [at 42.5 µM].
Molecule `NCCCNCCSP(=O)(O)O` has an activity change, negative = inhibition of -7.99% [at 8.39 µM].
For `CCOC(=O)[C@H](CCc1ccccc1)N[C@@H](C)C(=O)N1CCC[C@H]1C(=O)O`, the “activity change, negative = inhibition” value was -6.17% [at 42.5 µM].
With `Oc1cccc(O)c1O` the “activity change, negative = inhibition” value was 0.397%.
For `COc1cc(C(=O)NC2CCCNC2)cc(OC)c1OC` (stereo not given), the “activity change, negative = inhibition” value was -13% [at 42.5 µM].
`CCN[C@@H]1C[C@H](N)[C@@H](OC2OC(CN)=CCC2N)[C@H](O)[C@H]1O[C@H]1OC[C@](C)(O)[C@H](NC)[C@H]1O` (stereo not given in full) showed an activity change, negative = inhibition of -0.979% [at 0.349 µM].
With `O=C(O)CCNC(=O)c1ccccc1` the “activity change, negative = inhibition” value was 1.38% [at 42.5 µM].
In the case of `CN1CCN(C(c2ccccc2)c2ccccc2)CC1`, the “activity change, negative = inhibition” value is reported as -4.01% [at 42.5 µM].
In the case of `CCCN(CCC)C(=O)C(CCC(=O)O)NC(=O)c1ccccc1` (stereo not given), the “activity change, negative = inhibition” value is reported as 3.7% [at 42.5 µM].
For `CNS(=O)(=O)Cc1ccc2[nH]cc(CCN(C)C)c2c1`, the “activity change, negative = inhibition” value was 5.01% [at 42.5 µM].
With `CCN(CC)CCNC(=O)c1cc(S(C)(=O)=O)ccc1OC` the “activity change, negative = inhibition” value was -7.92% [at 42.5 µM].
For `Nc1ccc(S(=O)(=O)NC(=O)c2ccccc2)cc1`, the “activity change, negative = inhibition” value was 4.26% [at 42.5 µM].
`CCn1cc(C(=O)O)c(=O)c2cnc(N3CCCC3)nc21` gave an activity change, negative = inhibition of -0.194% [at 8.39 µM].
With `CCn1cc(C(=O)O)c(=O)c2cc(F)c(N3CCNCC3)cc21` the “activity change, negative = inhibition” value was 2.73% [at 42.5 µM].
For `Cc1[nH]cnc1CN1CCc2c(c3ccccc3n2C)C1=O`, the “activity change, negative = inhibition” value was 2.05% [at 42.5 µM].
With `O=C(Oc1ccccc1C(=O)O)c1ccccc1O` the “activity change, negative = inhibition” value was -5.31% [at 42.5 µM].
In the case of `C[n+]1ccccc1/C=N/O`, the “activity change, negative = inhibition” value is reported as -2.22% [at 42.5 µM].
With `CC12CCC(CC1=O)C2(C)C` (stereo not given) the “activity change, negative = inhibition” value was 9.49%.
In the case of `COC(=O)CCc1ccc(OCC(O)CNC(C)C)cc1` (stereo not given), the Potency is reported as 9.44 µM (active).
For `NCCCCCC(=O)O`, the “activity change, negative = inhibition” value was 3.67% [at 42.5 µM].
With `CCOc1cc(N)c(Cl)cc1C(=O)NCC1CN(Cc2ccc(F)cc2)CCO1` (stereo not given) the “activity change, negative = inhibition” value was -13.9% [at 42.5 µM].
In the case of `CCCc1nn(C)c2c(=O)[nH]c(-c3cc(S(=O)(=O)N4CCN(C)CC4)ccc3OCC)nc12`, the “activity change, negative = inhibition” value is reported as -11.2% [at 42.5 µM].
